Data taken from ChEMBL document CHEMBL4513216, “Probing the Open Global Health Chemical Diversity Library for Multistage-Active Starting Points for Next-Generation Antimalarials” (ACS Infect Dis, 2020).
The whole screen tested about 68,000 compounds, of which about 2,700 (4%) showed an effect of 50% or more. The sample holds strong results, similar compounds and a random draw of the others, so the mix is not that of the screen.

system: Plasmodium berghei; experiment: Screen against P. berghei liver stage (PbLuc), transformed with Luciferase, at 2uM; assay type: functional, HepG2; settings: tested at 2 uM

| SMILES | INHIBITION |
| --- | --- |
| CNc1cc2c(nn1)CCN(C(=O)c1ccc3c(c1)CCC3)C2 | 29.12% |
| CC(C)NC1CCc2[nH]c(=O)ccc2C1 (stereo not drawn) | -13.79% |
| CCCOCC(=O)NS(=O)(=O)c1ccc2c(c1)OCCCO2 | -16.42% |
| Cc1ccc(CN2CCCN(Cc3cscn3)CC2)cc1 | -6.56% |
| Cc1nc(C2CCCN(C(=O)c3cc(Cl)c4c(c3)OCO4)C2)no1 (stereo not drawn) | 50.05% |
| COc1cccc(CC(=O)N2CCC3(CC2)OCCCC3O)c1OC (stereo not drawn) | 3.4% |
| COc1cccc(OCC(=O)NS(=O)(=O)c2cccnc2)c1 | 11.09% |
| Cc1cccc(CN(Cc2ccc(C)o2)C2CC(C)(C)NC(C)(C)C2)n1 | 29.73% |
| CC(C)NC(=O)N1CCC(c2nnc3n2CCNC3)CC1 | 13.28% |
| Cc1noc2ncc(C(=O)N3CCCC3c3ccncc3)cc12 (stereo not drawn) | -52.51% |
| CC(N(C)Cc1nc2c(cnn2C)c(=O)[nH]1)C(C)(C)C (stereo not drawn) | 62.46% |
| O=C(c1ccc(-n2cccn2)nc1)N1CCCC(n2cccn2)C1 (stereo not drawn) | -9.61% |
| CC(C)CN1CCC(NC(C)c2ccccc2-n2cccn2)CC1 (stereo not drawn) | 12.11% |
| Cc1ccc(C)n1-c1c(C(=O)NCC(C)N(C)C)cnn1C (stereo not drawn) | 28.5% |
| O=C(N1CCCO1)[C@@]12CCO[C@@H]1CCN(Cc1cccs1)C2 | 17.31% |
| Nc1cc(N2CCCC2c2cnccn2)ncn1 (stereo not drawn) | 30.38% |
| Cc1cccc(-c2nc(C)nn2CC(=O)NCC(C)C)c1 | -9.49% |
| CCc1nnc(NC(=O)c2ccc(C3CCCN3CC(C)C)s2)s1 (stereo not drawn) | 52.98% |
| CCn1cc(CN2CCN(CC(O)c3ccc(C)cc3C)CC2)c(C)n1 (stereo not drawn) | 54.9% |
| c1ccc(CN2Cc3[nH]nc(COc4cccnc4)c3C2)nc1 | 18.6% |
| O=C(O)[C@]12CCCN(Cc3ccccc3)C[C@H]1CN(c1ncccn1)C2 | -0.75% |
| CNS(=O)(=O)CCN1CC(c2ccccc2)(c2ccccc2)CCC1=O | 40.51% |
| CN(C)c1ncccc1CNC(=O)NCC(c1cccs1)N(C)C (stereo not drawn) | 31.55% |

| SMILES | INHIBITION |
| --- | --- |
| CCc1cccc(NC(=O)CCC(=O)N(C)Cc2nc(C)c[nH]2)c1 | -53.55% |
| Cc1cnn(C2CCCN(C(=O)CCCNc3ncccn3)C2)c1 (stereo not drawn) | -34.45% |
| Cc1cc(C(=O)N2CCN(C(=O)CC(C)C)[C@@H]3CS(=O)(=O)C[C@@H]32)no1 | -57.02% |
| CCN(CC)C(=O)[C@@H]1C[C@@H](N)CN1C(=O)c1cc2c([nH]c1=O)CCC2 | 56.16% |
| CCc1nc(CN2CCCN(c3ncnc4ccccc34)CC2)no1 | -50.34% |
| CCc1ncc(C(=O)NCC2CCN(Cc3ccncc3)CC2)cn1 | -6.29% |
| COc1ccc(C(CC(=O)O)NC(=O)CCc2cccs2)cc1OC (stereo not drawn) | 36.38% |
| Cc1nc(C)n(CC2CCCN(CCOc3ccccc3C#N)C2)n1 (stereo not drawn) | -70.51% |
| Cc1nn(C)cc1C(=O)N1CCCN(C2Cc3ccccc3C2)CC1 | 19.12% |
| CCOC(C)c1noc(CN(C)C(=O)c2cc3ccccn3c2)n1 (stereo not drawn) | 52.08% |
| CCC(=O)Nc1ccc(C(C)NC(=O)COC)cc1 (stereo not drawn) | -64.67% |
| COc1ccc(C[C@H]2CN(C(=O)c3ccc(C)nc3)CC[C@@H]2OC)cc1 | 15.57% |
| CCc1cn[nH]c1C1CCCN(C(=O)c2cnc(NC(C)C)nc2)C1 (stereo not drawn) | 56.49% |
| CCn1nc(CC(C)C)cc1C(=O)NCc1c(C)cc(C)nc1OC | 39.16% |
| CN(CC(F)(F)F)C(=O)CN1CCC(c2cc3ccccc3[nH]2)CC1 | -17.18% |
| CS(=O)(=O)c1ccc(C(O)CN2CCC(c3ccn[nH]3)CC2)cc1 (stereo not drawn) | 14.82% |
| O=C(CCN1CCOCC1)Nc1cccc(CNCc2ccsc2)c1 | 3.54% |
| Cc1noc(C)c1CNCC1COCc2c(-c3ccoc3)nnn2C1 (stereo not drawn) | 22.84% |
| N#CC1(NC(=O)COC(=O)Cc2cc(Cl)c3c(c2)OCCO3)CCCC1 | 17.14% |
| COC1CCN(CCNc2ncc(Br)cc2C)CC1 | -4.26% |
| CSCCC(=O)NS(=O)(=O)c1ccc2c(c1)OCCO2 | -14.75% |
| COc1cccc(OCC2CCCN(C(=O)CCc3cc(O)no3)C2)c1 (stereo not drawn) | -29.65% |
| Cc1cccc(S(=O)(=O)N2C[C@@H]3C[C@H](C(=O)NC4CCC4)[C@H](C2)O3)c1 | 12.57% |

| SMILES | INHIBITION |
| --- | --- |
| Cc1cccc(CN2C[C@@H]3COC[C@]3(CNC(=O)C3CC3)C2)c1 | -2.81% |
| COc1c(CNCCC(=O)NC2CCCC2)c(C(C)C)nn1C | -5.09% |
| CN(C)C(=O)c1cccc(C[S+]([O-])CC(=O)NC2CCCC2)c1 (stereo not drawn) | -13.12% |
| O=C(c1ccc[nH]1)N1CCOCC2(C1)CN(c1ccccc1)C(=O)CO2 (stereo not drawn) | -15.09% |
| Cc1cccc(CN2CC[C@H]3[C@H]2CCN3C(=O)c2cnn(C)c2)n1 | 51.4% |
| O=C(CCCc1nnc(-c2ccccc2)o1)N1CCN(C2CC2)CC1 | 21.64% |
| Cc1nc(CNC(=O)Nc2cc(F)ccc2N2CCN(C)CC2)no1 | 29.53% |
| O=C1NCCO[C@H]2CN(C(=O)CCc3ccccc3Cl)CC[C@@H]12 | 46.58% |
| COc1ccsc1C(=O)Nc1cc(CN2CCOCC2)ccc1C | 37.63% |
| COc1cccc(OCCCc2cncc(C(N)=O)c2)c1 | 61.08% |
| CC(=O)N1CCC2(CC1)COC(COCc1ccccn1)C2 (stereo not drawn) | 53.55% |
| CCOc1ccccc1C(=O)NC(CC(=O)O)c1cccs1 (stereo not drawn) | -23.34% |
| CCC(C)CNCC1(S(C)(=O)=O)CCOCC1 (stereo not drawn) | 10.03% |
| c1cnnc(N[C@@H]2CC[C@@H]3CN(Cc4c[nH]c5ccccc45)C[C@@H]32)c1 | -2.96% |
| Cc1cccc(CN2C[C@@H]3CN(C(=O)NC(C)C)C[C@@H]3C2=O)n1 | 35.34% |
| Cc1nc(CN2C[C@@H]3COC[C@]3(COCC(=O)N(C)C)C2)cs1 | 23.09% |
| NC(=O)NC(=O)C(c1ccccc1)N1CCN(Cc2ccc(Cl)s2)CC1 (stereo not drawn) | -72.31% |
| Cc1ncc2c(c1CNC(=O)C1(C)CCCCO1)CCNC2 (stereo not drawn) | -17.55% |
| c1ccc(CN2CCC(CCNc3ncnc4c3CCNCC4)C2)cc1 (stereo not drawn) | 31.3% |
| CC(=O)N[C@H]1CCO[C@@H](c2cccc(NC(=O)Cc3ccccc3)c2)C1 | 0.93% |
| COC(=O)C1CN(CC(=O)Nc2cc(F)ccc2F)c2ccccc21 (stereo not drawn) | 16.95% |
| CCn1cnnc1C1CCN(C(=O)Cc2ccc(OC)c(F)c2)CC1 | 77.01% |
